Results as given in PubChem BioAssay.
The source made the active and inactive calls.

What was measured:
[1] = small molecules captured by biotinylated probe aFSTL3 – biochemical, small-molecule microarray, fluorescence 635/667, stem cell growth factor project, primary screen (AID 1064); conditions: higher = more signal;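 note: measures binding of the biotinylated anti-FSTL3 antibody to printed compounds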
[2] = binders from COS7 lysate, DM2A8 probe, primary screen, torsin A project, cell lysate, small-molecule microarray, fluorescence 635/667 (AID 1065); conditions: higher = more signal, COS7 lysate expressing mutant human TOR1A
[3] = small molecules captured by biotinylated probe aFGF2 – biochemical, small-molecule microarray, fluorescence 635/667, stem cell growth factor project, primary screen (AID 1067); conditions: higher = more signal;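 note: measures binding of biotinylated aFGF2 protein to printed compounds on slides; z-score merges feature fluorescence and signal-to-noise across triplicate slides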
[4] = small molecules captured by biotinylated probe aFGF10 – biochemical, small-molecule microarray, fluorescence 635/667, stem cell growth factor project, primary screen (AID 1071); conditions: higher = more signal;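 note: score merges 667 nm spot intensity and signal to noise from triplicate slides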
[5] = molecular target: Neurogenic locus notch homolog protein 2 (Homo sapiens) (UniProt Q04721); assay: small molecules binding Notch2 protein – biochemical, small-molecule microarray, 635 nm fluorescence, stem cell growth factors, primary screen (AID 1073); conditions: higher = more signal
[6] = molecular target: Pro-neuregulin-1, membrane-bound isoform (Homo sapiens) (UniProt Q02297); assay: small molecules binding neuregulin-1 protein – biochemical, small-molecule microarray, fluorescence 635/667, psychiatric disease protein project, primary screen (AID 1075); conditions: NRG1 binding, 635 nm fluorescence, higher = more signal;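 note: score combines 667 nm spot fluorescence with signal to noise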
[7] = tested on: Neuregulin-1 EGF-like domain; assay: small molecules binding NRG1 EGF domain – biochemical, small-molecule microarray, 635 nm fluorescence, primary screen (AID 1081); conditions: higher = more signal;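 note: binding of the protein to compounds printed on small-molecule microarray slides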
[8] = FRG1 expression reporter modulators in myotubes – cell-based, C2C12 myotubes, firefly/Renilla luciferase, luminescence, FRG1 inhibition for FSHD, primary screen (AID 1084); conditions: FRG1 promoter luciferase, higher = more signal, called active from +8 up or from −8 down
[9] = small molecules captured by biotinylated probe aFST – biochemical, small-molecule microarray, fluorescence 635/667, stem cell growth factor project, primary screen (AID 1086); conditions: higher = more signal;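 note: score merges 667 nm fluorescence with signal-to-noise of each printed compound spot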
[10] = binders of probe aHhip on microarray, primary screen, stem cell growth factor project, biochemical, small-molecule microarray, fluorescence 635/667 (AID 1087); conditions: higher = more signal;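 note: score merges spot fluorescence at 667nm with spot signal to noise ratio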
[11] = tested on: PRMT1 (protein arginine N-methyltransferase 1); assay: small molecules binding arginine methyltransferase PRMT1 – biochemical, small-molecule microarray, 635 nm fluorescence, primary screen (AID 1088); conditions: higher = more signal;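 note: binding of Prmt1 protein to compounds spotted on small-molecule microarray slides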
[12] = growth effects on S. cerevisiae YJM789 – YJM789 clinical isolate, OD600, 24 h, basal, primary screen (AID 1089); conditions: higher = more signal, called active from +8 up or from −8 down;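 note: growth of clinical yeast isolate S. cerevisiae YJM 789 seeded 1000 cells per well; test concentration not given here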
[13] = S. pombe growth modifiers, basal conditions – strain 972, OD600, 24 h, no modulator, primary screen (AID 1090);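 note: basal condition with compound alone and no growth modifier present; test concentration not given here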; conditions: S. pombe 972 growth, higher = more signal, called active from +8 up or from −8 down
[14] = budding yeast growth modifiers under rapamycin – strain BY4716, OD600, 96 h, primary screen (AID 1091); note: test concentration not given here; conditions: S. cerevisiae BY4716 + rapamycin, higher = more signal, called active from +8 up or from −8 down
[15] = molecular target: Torsin-1A-interacting protein 2 (Homo sapiens) (UniProt Q8NFQ8); assay: small molecules binding lysate-expressed LULL1 – cell lysate, human LULL1 lysate, 635/667 nm fluorescence, primary screen (AID 1092); conditions: small-molecule microarray, hLULL1 lysate binding, 635 nm fluorescence; higher = more signal;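 note: probe is lysate of COS7 cells overexpressing human LULL1; score merges per-feature 667 nm fluorescence with signal-to-noise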
[16] = optical density change of DRC41 E. coli – strain DRC41, OD650, 24 h, E. coli filamentation project, primary screen (AID 1093);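 note: MC1000 strain lacking acrAB efflux and sulA so SOS filamentation is blocked; test concentration not given here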; conditions: E. coli DRC41 growth, higher = more signal, called active from +8 up or from −8 down
[17] = probe aLefty2 binding to arrayed compounds – biochemical, biotinylated probe, 635/667 nm fluorescence, primary screen (AID 1094); conditions: small-molecule microarray, higher = more signal;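 note: score merges spot fluorescence near 667 nm with spot signal-to-noise ratio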
[18] = tested on: Noggin (protein binding on small-molecule microarray); assay: small molecules binding Noggin protein – biochemical, 635/667 nm fluorescence, primary screen (AID 1095); conditions: 635 nm fluorescence, higher = more signal;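 note: score merges 667 nm feature fluorescence with signal to noise over triplicate slides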
[19] = molecular target: Neurogenic locus notch homolog protein 3 (Homo sapiens) (UniProt Q9UM47); assay: small molecules binding NOTCH3 protein – biochemical, 635/667 nm fluorescence, primary screen (AID 1096); conditions: small-molecule microarray, 635 nm fluorescence, higher = more signal
[20] = probe aEGFR binding to arrayed compounds – biochemical, biotinylated probe, 635/667 nm fluorescence, primary screen (AID 1097); conditions: small-molecule microarray, higher = more signal;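 note: probe is a biotinylated anti-EGFR antibody binding compounds printed on slides; score combines fluorescence near 667 nm and signal to noise of each spot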

Sequence of Neurogenic locus notch homolog protein 3 (Homo sapiens) (Q9UM47 whole entry, looked up): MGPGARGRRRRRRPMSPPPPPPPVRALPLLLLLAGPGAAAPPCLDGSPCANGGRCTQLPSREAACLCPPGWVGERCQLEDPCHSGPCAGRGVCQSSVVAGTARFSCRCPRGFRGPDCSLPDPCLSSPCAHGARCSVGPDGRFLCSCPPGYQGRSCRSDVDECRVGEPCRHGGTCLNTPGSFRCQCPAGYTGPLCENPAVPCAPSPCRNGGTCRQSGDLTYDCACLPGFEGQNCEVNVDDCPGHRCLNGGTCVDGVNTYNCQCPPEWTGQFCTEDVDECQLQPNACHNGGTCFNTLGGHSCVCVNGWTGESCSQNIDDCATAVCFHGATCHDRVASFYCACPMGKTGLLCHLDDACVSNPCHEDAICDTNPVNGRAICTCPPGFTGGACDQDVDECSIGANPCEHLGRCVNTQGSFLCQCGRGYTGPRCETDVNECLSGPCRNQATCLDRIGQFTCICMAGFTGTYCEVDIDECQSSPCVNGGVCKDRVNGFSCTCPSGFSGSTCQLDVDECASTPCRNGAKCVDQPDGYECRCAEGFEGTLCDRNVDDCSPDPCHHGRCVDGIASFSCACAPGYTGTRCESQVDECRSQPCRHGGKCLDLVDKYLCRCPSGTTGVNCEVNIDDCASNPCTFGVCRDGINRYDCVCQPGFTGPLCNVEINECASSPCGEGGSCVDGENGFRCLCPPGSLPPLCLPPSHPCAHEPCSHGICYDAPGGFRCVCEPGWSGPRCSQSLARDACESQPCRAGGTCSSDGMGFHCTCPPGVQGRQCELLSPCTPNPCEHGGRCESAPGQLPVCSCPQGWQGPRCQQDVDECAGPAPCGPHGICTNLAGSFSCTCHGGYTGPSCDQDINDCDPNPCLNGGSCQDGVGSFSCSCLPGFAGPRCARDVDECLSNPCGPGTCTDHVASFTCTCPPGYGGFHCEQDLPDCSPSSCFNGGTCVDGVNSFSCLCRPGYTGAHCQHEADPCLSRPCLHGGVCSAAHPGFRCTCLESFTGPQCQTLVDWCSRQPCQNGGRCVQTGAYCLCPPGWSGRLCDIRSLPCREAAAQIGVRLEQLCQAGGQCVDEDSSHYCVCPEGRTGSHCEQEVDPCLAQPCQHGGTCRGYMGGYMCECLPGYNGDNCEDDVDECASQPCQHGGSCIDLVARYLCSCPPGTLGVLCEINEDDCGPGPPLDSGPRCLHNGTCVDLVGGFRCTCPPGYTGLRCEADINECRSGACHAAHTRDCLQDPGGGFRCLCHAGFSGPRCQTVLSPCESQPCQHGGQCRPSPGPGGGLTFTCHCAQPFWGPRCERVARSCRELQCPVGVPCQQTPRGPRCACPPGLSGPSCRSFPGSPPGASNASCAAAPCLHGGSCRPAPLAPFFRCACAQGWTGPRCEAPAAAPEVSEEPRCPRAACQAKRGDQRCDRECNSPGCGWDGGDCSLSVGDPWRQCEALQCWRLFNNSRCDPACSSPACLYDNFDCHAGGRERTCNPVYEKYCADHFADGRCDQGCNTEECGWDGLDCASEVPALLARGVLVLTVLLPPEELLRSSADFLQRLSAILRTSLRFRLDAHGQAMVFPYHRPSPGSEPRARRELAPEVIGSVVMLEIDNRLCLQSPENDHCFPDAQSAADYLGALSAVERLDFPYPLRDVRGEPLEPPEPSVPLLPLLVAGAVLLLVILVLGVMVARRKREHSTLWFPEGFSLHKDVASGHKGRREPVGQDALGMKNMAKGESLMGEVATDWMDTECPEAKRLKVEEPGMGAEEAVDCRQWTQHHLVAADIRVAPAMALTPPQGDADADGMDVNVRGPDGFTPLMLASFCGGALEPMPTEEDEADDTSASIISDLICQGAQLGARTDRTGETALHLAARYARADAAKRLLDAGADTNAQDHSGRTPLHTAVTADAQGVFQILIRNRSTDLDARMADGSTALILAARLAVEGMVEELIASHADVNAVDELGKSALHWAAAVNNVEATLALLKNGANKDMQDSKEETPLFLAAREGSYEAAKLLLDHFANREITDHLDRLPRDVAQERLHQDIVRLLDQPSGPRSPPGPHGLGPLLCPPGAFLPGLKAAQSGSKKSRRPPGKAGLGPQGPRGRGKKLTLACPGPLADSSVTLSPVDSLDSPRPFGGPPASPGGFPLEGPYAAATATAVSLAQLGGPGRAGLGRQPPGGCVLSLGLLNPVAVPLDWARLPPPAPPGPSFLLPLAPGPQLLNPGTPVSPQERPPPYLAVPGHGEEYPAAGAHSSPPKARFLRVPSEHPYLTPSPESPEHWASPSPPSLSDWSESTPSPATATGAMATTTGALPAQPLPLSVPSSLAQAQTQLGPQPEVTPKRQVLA
Sequence of Neurogenic locus notch homolog protein 2 (Homo sapiens) (Q04721 whole entry, looked up, canonical isoform): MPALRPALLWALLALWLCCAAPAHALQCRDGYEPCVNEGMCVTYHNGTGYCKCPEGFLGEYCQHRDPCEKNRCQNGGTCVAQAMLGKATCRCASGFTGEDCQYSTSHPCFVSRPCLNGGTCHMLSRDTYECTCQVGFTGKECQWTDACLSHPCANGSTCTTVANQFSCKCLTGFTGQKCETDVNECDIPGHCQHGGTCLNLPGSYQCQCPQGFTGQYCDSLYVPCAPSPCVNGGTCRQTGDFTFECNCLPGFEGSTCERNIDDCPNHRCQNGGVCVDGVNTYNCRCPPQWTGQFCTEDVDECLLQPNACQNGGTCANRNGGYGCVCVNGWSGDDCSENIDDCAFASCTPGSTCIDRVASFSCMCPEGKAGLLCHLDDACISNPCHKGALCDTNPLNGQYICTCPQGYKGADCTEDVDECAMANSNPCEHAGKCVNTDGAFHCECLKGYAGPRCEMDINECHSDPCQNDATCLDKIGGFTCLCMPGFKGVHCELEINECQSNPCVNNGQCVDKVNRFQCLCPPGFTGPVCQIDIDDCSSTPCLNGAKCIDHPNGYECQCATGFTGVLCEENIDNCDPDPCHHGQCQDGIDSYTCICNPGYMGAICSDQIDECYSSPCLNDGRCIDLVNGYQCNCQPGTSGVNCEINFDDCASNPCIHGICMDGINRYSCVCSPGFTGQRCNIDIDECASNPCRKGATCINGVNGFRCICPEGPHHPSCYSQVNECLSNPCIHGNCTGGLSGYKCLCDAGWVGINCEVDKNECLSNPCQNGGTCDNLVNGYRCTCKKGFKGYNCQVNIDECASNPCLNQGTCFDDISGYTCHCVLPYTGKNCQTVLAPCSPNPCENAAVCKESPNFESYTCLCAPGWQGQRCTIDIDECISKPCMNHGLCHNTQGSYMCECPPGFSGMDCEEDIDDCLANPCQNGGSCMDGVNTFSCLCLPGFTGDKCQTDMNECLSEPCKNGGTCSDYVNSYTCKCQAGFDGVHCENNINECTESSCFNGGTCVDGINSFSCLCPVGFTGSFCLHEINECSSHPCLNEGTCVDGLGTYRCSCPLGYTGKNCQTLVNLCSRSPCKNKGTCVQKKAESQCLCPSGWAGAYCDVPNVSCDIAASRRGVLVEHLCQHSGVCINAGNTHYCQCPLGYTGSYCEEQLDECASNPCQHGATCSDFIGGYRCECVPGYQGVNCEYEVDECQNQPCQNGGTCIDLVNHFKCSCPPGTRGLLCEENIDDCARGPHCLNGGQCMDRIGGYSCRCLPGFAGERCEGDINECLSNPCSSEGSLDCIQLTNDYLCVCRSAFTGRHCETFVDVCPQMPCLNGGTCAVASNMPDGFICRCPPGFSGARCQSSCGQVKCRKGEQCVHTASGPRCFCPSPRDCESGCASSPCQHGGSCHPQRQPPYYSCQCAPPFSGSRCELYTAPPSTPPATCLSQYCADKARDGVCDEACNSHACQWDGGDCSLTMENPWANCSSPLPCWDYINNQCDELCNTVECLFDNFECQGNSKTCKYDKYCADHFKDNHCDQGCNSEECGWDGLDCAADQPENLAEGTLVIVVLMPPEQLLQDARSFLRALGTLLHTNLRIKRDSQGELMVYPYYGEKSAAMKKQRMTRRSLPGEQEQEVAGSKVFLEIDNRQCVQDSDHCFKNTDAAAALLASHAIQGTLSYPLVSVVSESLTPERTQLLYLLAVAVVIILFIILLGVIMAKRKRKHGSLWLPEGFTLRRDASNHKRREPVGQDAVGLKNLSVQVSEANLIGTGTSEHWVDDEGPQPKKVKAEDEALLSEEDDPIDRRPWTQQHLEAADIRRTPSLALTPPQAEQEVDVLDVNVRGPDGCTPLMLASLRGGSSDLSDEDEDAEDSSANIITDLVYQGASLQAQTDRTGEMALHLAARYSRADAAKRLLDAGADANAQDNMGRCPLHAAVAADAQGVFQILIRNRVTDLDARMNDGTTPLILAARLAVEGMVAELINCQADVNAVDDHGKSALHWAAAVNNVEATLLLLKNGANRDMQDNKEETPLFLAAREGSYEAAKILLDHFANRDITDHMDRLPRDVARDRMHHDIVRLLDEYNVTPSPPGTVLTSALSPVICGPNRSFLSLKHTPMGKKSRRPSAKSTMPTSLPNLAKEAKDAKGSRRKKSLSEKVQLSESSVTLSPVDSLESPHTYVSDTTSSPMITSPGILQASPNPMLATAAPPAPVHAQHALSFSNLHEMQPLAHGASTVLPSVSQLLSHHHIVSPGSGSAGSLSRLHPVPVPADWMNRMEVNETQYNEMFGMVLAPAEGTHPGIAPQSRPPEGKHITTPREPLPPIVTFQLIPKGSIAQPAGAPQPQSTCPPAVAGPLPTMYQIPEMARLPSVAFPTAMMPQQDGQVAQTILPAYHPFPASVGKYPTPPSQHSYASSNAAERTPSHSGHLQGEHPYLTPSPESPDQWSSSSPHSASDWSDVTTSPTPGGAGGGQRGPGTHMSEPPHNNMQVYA

Row | Compound | composite z-score [1] | composite z-score [2] | composite z-score [3] | composite z-score [4] | composite z-score [5] | composite z-score [6] | composite z-score [7] | z-score [8] | composite z-score [9] | composite z-score [10] | composite z-score [11] | z-score [12] | z-score [13] | z-score [14] | composite z-score [15] | z-score [16] | composite z-score [17] | composite z-score [18] | composite z-score [19] | composite z-score [20]
1 | CS(=O)(=O)CCOC(=O)C1=CC(CCCO)=CC(c2ccc(CN3CCCC3)cc2)N(Cc2cc3c(cc2Br)OCO3)C=C1C(=O)OCCS(C)(=O)=O (stereo not given) | 0.26 | 1.77 | 0.127 | 1.22 | 1.38 | 2.1 | 1.25 | -0.271 (inactive) | 0.624 | 0.224 | 1.46 | 0.978 (inactive) | -5.34 (inactive) | -1.62 (inactive) | 2.5 | -0.567 (inactive) | 0.0417 | 0.334 | 1.15 | 0.101
2 | C#CCN(CC1=CCCCC1)[C@H](c1ccccc1Br)[C@@H](O)Cc1ccccc1 | 0.727 | 0.518 | -0.176 | -0.123 | -0.978 | 0.251 | 0.928 | -2.16 (inactive) | -0.967 | -0.166 | 0.249 | 0.119 (inactive) | -4.79 (inactive) | -0.655 (inactive) | 1.04 | 1.79 (inactive) | -0.0724 | -0.51 | -0.721 | -0.356
3 | O=C1c2ccccc2[C@@]2(Cc3ccccc3N(CCN3CCOCC3)C2=O)[C@H](c2ccc(CO)cc2)N1Cc1ccccc1 | -0.0459 | -0.374 | -0.166 | -0.318 | -0.933 | -0.561 | -0.86 | -0.0352 (inactive) | -0.0633 | -0.0618 | 1.08 | -0.338 (inactive) | 0.047 (inactive) | -1.78 (inactive) | 1.4 | 0.959 (inactive) | -0.156 | -0.0855 | -0.038 | -0.172
4 | C=CCOC(=O)[C@@H]1[C@H]2C(=O)O[C@H](c3ccccc3)[C@H](c3ccccc3)N2[C@H](c2ccc(OCCOC(=O)[C@@H]3C[C@@H]4C(=O)N5CCC[C@H]5C(=O)N4[C@@H]3c3ccc(O)cc3)cc2)[C@@]12C(=O)Nc1ccc(I)cc12 | -0.354 | -0.0315 | -0.0958 | 0.235 | 0.666 | 0.596 | 1.19 | -0.804 (inactive) | 0.965 | -0.069 | 1.42 | -0.577 (inactive) | 0.687 (inactive) | 2.09 (inactive) | 2.55 | 1.75 (inactive) | -0.207 | 1.51 | 0.565 | -0.242
5 | COC(=O)[C@@]1(Cc2ccccc2)[C@H]2c3cc(C(=O)N(C)C)n(CCSCCO)c3C[C@H]2CN1C(=O)c1ccccc1 | -0.303 | 1.07 | 0.0413 | 0.689 | 1.17 | 1.28 | 1.24 | 1.27 (inactive) | 0.335 | 0.347 | -0.0249 | -0.177 (inactive) | 0.536 (inactive) | -0.694 (inactive) | 3.09 | -0.842 (inactive) | 0.172 | -0.411 | -0.0488 | 0.0239
6 | COC(=O)[C@@]1(Cc2ccc(OC)cc2)[C@H]2c3cc(C(=O)N4CCCC4)n(Cc4ccc(OC)c(OC)c4)c3C[C@H]2CN1C(=O)c1ccccc1 | 1.65 | 0.188 | 0.636 | 0.199 | 1.72 | 2.16 | 1.07 | 2.25 (inactive) | 1.74 | 0.319 | 0.929 | -0.515 (inactive) | 0.835 (inactive) | 1.18 (inactive) | 3.36 | -0.148 (inactive) | 1.2 | 0.793 | 1.11 | 0.889
7 | C=C/C=C/[C@H]1C(=C)CN([C@@H](Cc2ccccc2)C(=O)OC)[C@@H]1[C@H](O)Cc1ccccc1 | 0.042 | -0.951 | -0.203 | -0.189 | -1.06 | -0.824 | -0.5 | -0.164 (inactive) | -0.364 | -0.455 | -0.473 | -0.15 (inactive) | -1.35 (inactive) | -0.557 (inactive) | 0.428 | 0.311 (inactive) | -0.149 | -0.219 | -0.0424 | -0.316
8 | C=CCNC(=O)[C@H]1[C@@H]2C(=O)O[C@@H](c3ccccc3)[C@@H](c3ccccc3)N2[C@@H](c2ccccc2OCCO)[C@]12C(=O)Nc1ccc(C#CC3=CCCCC3)cc12 | -0.382 | 0.952 | -0.0534 | 0.88 | 1.04 | 0.666 | 1.09 | -2.87 (inactive) | 0.185 | 0.0695 | 1.55 | 2.06 (inactive) | -1.27 (inactive) | 4.78 (inactive) | 2.58 | 1.25 (inactive) | -0.117 | 1.23 | 1.1 | -0.0108
9 | CN1C(=O)C2C=CC(C(O)C3CCCCC3)N(Nc3ccc([N+](=O)[O-])cc3[N+](=O)[O-])C2C1=O (stereo not given) | 0.0318 | 0.548 | 0.0331 | 0.752 | 1.6 | 1.59 | 1.32 | 0.358 (inactive) | 1.51 | 0.236 | 1.52 | 0.492 (inactive) | 1.19 (inactive) | 0.68 (inactive) | 3.24 | -0.632 (inactive) | 0.191 | 0.219 | 1.03 | 0.0624
10 | COCCOC(=O)N1C(=O)[C@@]2(c3ccccc31)[C@H](c1ccc(O)cc1)N1[C@H](c3ccccc3)[C@H](c3ccccc3)OC(=O)[C@H]1[C@@H]2C(=O)NC[C@H](O)c1ccccc1 | 0.0147 | 0.702 | -0.0702 | 0.157 | 0.187 | 1.8 | 1.26 | -0.567 (inactive) | 0.118 | 0.0093 | 1.51 | 0.385 (inactive) | -0.238 (inactive) | 2.73 (inactive) | 2.98 | 0.505 (inactive) | -0.23 | 0.399 | 0.669 | -0.165
